Screening data deposited in PubChem by National Center for Advancing Translational Sciences (NCATS).
TRHR ag: agonists of human TRH receptor | AID 493084 | activation, % at 2 µM | TRHR cells, calcium flux fluo-8, FDSS agonist mode | actives 0.18% (n = 360,000) | P34981; further: 0% is about no effect
Target sequence (P34981 whole entry, looked up): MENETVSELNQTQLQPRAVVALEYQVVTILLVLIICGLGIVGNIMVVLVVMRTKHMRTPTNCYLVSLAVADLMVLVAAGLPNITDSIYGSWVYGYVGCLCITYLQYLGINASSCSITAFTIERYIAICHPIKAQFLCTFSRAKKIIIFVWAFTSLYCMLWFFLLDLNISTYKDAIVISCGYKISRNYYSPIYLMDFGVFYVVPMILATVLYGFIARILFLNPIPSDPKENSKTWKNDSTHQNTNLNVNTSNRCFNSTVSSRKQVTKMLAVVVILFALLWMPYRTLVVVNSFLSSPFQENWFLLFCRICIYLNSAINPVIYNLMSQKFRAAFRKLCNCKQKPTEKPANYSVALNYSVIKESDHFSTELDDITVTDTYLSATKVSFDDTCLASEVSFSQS
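Steps: seed TRHR cells overnight; add fluo-8 no-wash Ca dye, RT 30 min–1.5 h; record 10 s baseline; pin-transfer compounds; monitor fluorescence 1 cycle/s for the agonist window. Calcium increases flag candidate agonists.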
TRHR enhancer: allosteric enhancers of human TRH receptor. P34981. TRHR cells, fluo-8 calcium fluorescence, EC20 TRH enhancement. enhancement, % at 2 µM. actives 0.66% (n = 360,000). AID 493056; in the data active means enhancement above about 30%; further: 0% is about no effect
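Enhancer read-out: after compound pinning and an initial kinetic agonist-mode read, an EC20 of TRH (10 nM final) was injected and fluo-8 calcium signal (Ex 480/Em 530) followed at 1 s/cycle for 100 cycles in TRHR-expressing cells.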
D1 antag: antagonists of human D1 dopamine receptor; P21728; HEK293 TREx D1 cells, calcium flux, dopamine EC80; stronger effect = lower value; activity change, negative = inhibition, % at 10 µM; actives 3.2% (n = 360,000); AID 504652; in the data active means activity change below about -30%; further: on the % scale 0 is the no-effect control and ±100 the full control effect
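Tetracycline-induced HEK293 Trex D1 cells, force-coupled to calcium, dye-loaded; compounds added and read 180 s, then EC80 dopamine added and calcium flux tracked kinetically another 180 s.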
D1 PAM: human D1 dopamine receptor positive modulation. P21728. HEK293 TREx D1 cells, calcium flux, dopamine EC20 potentiation. potentiation, % at 10 µM. actives 0.036% (n = 360,000); in the data active means potentiation above about 30%; further: 0% is about no effect
D1 ag: agonists of human D1 dopamine receptor; P21728; actives 1% (n = 360,000); AID 504660; HEK293 T-REx D1 cells, calcium flux, agonist mode; activation, % at 2 µM; further: 0% is about no effect
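Agonism was scored from calcium flux recorded over 180 s (1 read/s) after pintool compound addition, following a 10-cycle baseline. Cells were inducible force-coupled HEK293 TREx D1, plated overnight at 30 C and loaded with no-wash calcium dye.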
* marks the source's active call; other numbers are inactive results; . = no result shown. Rows were chosen to be rich in hits. Some 4.7% of all compounds tested hit in one or more screens of this group. Unless noted, no stated cut-off is given here; in the data, active means activation above about 30%; inactive means the rest.

SMILES	TRHR ag	TRHR enhancer	D1 antag	D1 PAM	D1 ag
O=P(O)(CCc1ccccn1)CN1CCOCC1	0	3	-6	-2	2
CCOc1ccc(NC(=O)CC2C(=O)N(c3cccc(C)c3)C(=O)N2Cc2cccs2)cc1 (stereo not drawn)	-1	1	14	3	7
COc1ccccc1N/C(N)=N/c1nc(C(F)(F)F)cc(=O)[nH]1	0	1	-57*	-10	4
COc1ccc(C)cc1NC(=O)c1ccccc1NS(=O)(=O)c1ccc(Cl)s1	3	-8	-31*	-4	24
COc1ccc(Oc2ncnc3c2oc2ccccc23)cc1	0	8	-4	1	4
O=C(NCCN1CCOCC1)C(=O)c1c[nH]c2ccccc12	0	2	-52*	1	2
O=C(C1CCN(S(=O)(=O)c2cccc3cccnc23)CC1)N1CC=C(c2ccccc2)CC1	-1	20	-44*	-2	1
Cc1cc(C)cc(Nc2nc3ccccc3nc2-n2nc(C)cc2C)c1	1	0	13	0	1
Cc1cc(=O)n(Cc2ccccc2)c2c1c(C)nn2C	0	12	-12	-5	5
Cc1ccc(NC(=O)c2ccc(NC(=O)N3CCSc4ncccc43)cc2)c(Cl)c1	-1	-1	-10	-2	-1
COc1cccc(NC(=O)NC(=O)c2c(C)cc(Cl)nc2Cl)c1	1	5	-41*	-4	2
COC(=O)/C=C1\N/C(=N\c2nc(C)cc(C)n2)N(c2ccccc2)C1=O	1	0	-52*	-3	0
O=C(CN1C(=O)NC2(CCCCC2)C1=O)Oc1ccc2c(C(F)(F)F)cc(=O)oc2c1	19	1	3	0	51*
COc1ccccc1C(=O)NCCn1cc(SCC(=O)Nc2ccccc2F)c2ccccc21	-2	-7	-8	-5	1
O=C(c1ccco1)N1CCN(CCOCCOc2cccc3ccccc23)CC1	0	7	-53*	2	1
Cc1coc2cc3oc(=O)c(CC(=O)NCc4cccc(Cl)c4)c(C)c3cc12	0	1	-3	-1	10
Cc1ccc(NC(=O)c2ccc(S(=O)(=O)Nc3c(C)n(C)n(-c4ccccc4)c3=O)cc2)nc1	0	3	7	-4	4
CCCSCCCNC(=O)c1ccc2c(c1)sc1nc(-c3ccc(OCC)cc3)cn12	0	-5	2	-2	0
COc1ccc(OC)c(Nc2cc(C)nc3ccccc23)c1	0	11	-5	-4	1
CC(NC(=O)C1CCC(CNS(=O)(=O)c2ccccc2)CC1)c1ccccc1 (stereo not drawn)	1	6	-41*	-8	11
Oc1ccc(/C=N/Nc2nc(N3CCCCCC3)nc(N3CCCCCC3)n2)c(O)c1	0	1	-41*	-10	9
Cc1coc2cc3oc(=O)c(CC(=O)NCc4ccccc4)c(C)c3cc12	-1	-2	9	1	1
COc1ccc(NC(=O)CC2C(=O)N(c3ccc(OC)cc3)C(=O)N2CCC2=CCCCC2)cc1 (stereo not drawn)	0	0	-31*	-2	1
CCOc1ccc(NC(=O)CC2C(=O)N(c3ccc(F)cc3)C(=O)N2CCc2sccc2C)cc1 (stereo not drawn)	1	42*	3	1	1
Cc1c(Cl)cccc1NC(=O)N1CCC(CN2CCOCC2)CC1	0	-18	-71*	-6	-1
SMILES	TRHR ag	TRHR enhancer	D1 antag	D1 PAM	D1 ag
CCc1ccc(NC(=O)c2cc(=O)c3ccc(C)c(C)c3o2)cc1	0	9	-6	0	3
Cc1cc(=O)oc(C)c1C(=O)NCCc1ccccc1	-1	19	-32*	-2	3
Cc1ccc(SCc2cc(=O)[nH]c(SCC(=O)Nc3cc(Cl)ccc3Cl)n2)cc1	0	6	-34*	7	-3
CC1CCN(c2nc3ccc(C(=O)N4CCN(Cc5ccc6c(c5)OCO6)CC4)cc3s2)CC1	-1	5	-31*	.	3
C=CCC1NS(=O)(=O)OC(CCCC)C1O (stereo not drawn)	0	34*	12	4	2
CCCOc1ccc(S(=O)(=O)NCc2ccc(OC)cc2)cc1	1	1	-44*	-3	17
COc1ccc(-c2noc(COc3ccc4ccccc4c3Br)n2)cc1OC	-2	4	11	-5	0
COc1ccc(CCNC(=O)CSc2nnnn2-c2ccccc2OC)cc1OC	0	0	-52*	-7	14
CC(=O)Nc1nonc1-c1nnc(SCC(=O)N(C)c2ccccc2)n1C	0	1	4	0	-2
Cc1nn(C)c2c1c(-c1ccccc1)cc(=O)n2Cc1ccc(Cl)cc1	1	39*	-5	-5	18
Cc1ccccc1C(=O)NNC(=S)NC(=O)c1cccs1	21	-7	-29	-9	136*
CCOc1ccc(NS(=O)(=O)c2ccc(C(=O)N(C)C)s2)cc1	0	4	5	2	0
CCCn1c(SCC(=O)Nc2ccc(OC)cc2[N+](=O)[O-])n[nH]c1=O	-1	4	-46*	-15	0
COC(=O)c1cc(NC(=O)c2cccc(Cl)c2)c(=O)oc1/C=C/Nc1cc(C)cc(C)c1	38*	-3	-34*	2	102*
COc1ccc(CNC(=O)c2cnc(N(C)C)nc2)cc1	1	1	-1	0	2
CCCN(CCC)c1nc(N)nc(-c2cc(Cl)ccc2OC)n1	0	0	-75*	-12	2
CCN(C(=O)C1CCN(S(=O)(=O)c2c(C)noc2/C=C/c2ccc(C)cc2)CC1)c1cccc(C)c1	0	7	-4	-2	2
O=C(N/N=C/c1ccc(N2CCOCC2)cc1)c1ccc(O)cc1	1	7	-55*	-5	2
CCOC(=O)C1=C(CN2CCC(C)CC2)NC(=O)NC1c1ccc(OC(C)C)cc1 (stereo not drawn)	0	-1	13	3	-1
Cc1cc(C)cc(NC(=O)CN2C(=O)c3ccccc3Sc3ccc(C(=O)N4CCCC4)cc32)c1	0	33*	11	1	3
